# From PubChem BioAssay (NCATS)
# Results filed as inconclusive are left out. A call without a number means that no potency is given here. Activity calls are given as the source filed them. Unless noted, calls come from the whole dose curve; as a rule, active = well fitted curve in the direction sought with a large enough effect; inconclusive = small, poorly fitted or top-dose-only effect, or another doubt; inactive = no such curve, though single readings can be large; an effect the other way counts as inactive or inconclusive.
# Key:
# Furin (Homo sapiens) = Furin (Homo sapiens) (UniProt P09958); test: Furin counterscreen qHTS for Zika virus inhibitors (AID 1347149); note: nearly all actives have a fitted effect of over 70% in size; note: potency is the fitted concentration of half-maximal effect;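 for activity change, negative = inhibition: purified recombinant full-length human furin enzyme at 5 nM; fluorescence gain from furin cutting a BOC-RVRR-AMC peptide substrate over 15 min; top concentration of the series differs between compounds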
# Chain of Furin (Homo sapiens) (P09958 whole entry, looked up): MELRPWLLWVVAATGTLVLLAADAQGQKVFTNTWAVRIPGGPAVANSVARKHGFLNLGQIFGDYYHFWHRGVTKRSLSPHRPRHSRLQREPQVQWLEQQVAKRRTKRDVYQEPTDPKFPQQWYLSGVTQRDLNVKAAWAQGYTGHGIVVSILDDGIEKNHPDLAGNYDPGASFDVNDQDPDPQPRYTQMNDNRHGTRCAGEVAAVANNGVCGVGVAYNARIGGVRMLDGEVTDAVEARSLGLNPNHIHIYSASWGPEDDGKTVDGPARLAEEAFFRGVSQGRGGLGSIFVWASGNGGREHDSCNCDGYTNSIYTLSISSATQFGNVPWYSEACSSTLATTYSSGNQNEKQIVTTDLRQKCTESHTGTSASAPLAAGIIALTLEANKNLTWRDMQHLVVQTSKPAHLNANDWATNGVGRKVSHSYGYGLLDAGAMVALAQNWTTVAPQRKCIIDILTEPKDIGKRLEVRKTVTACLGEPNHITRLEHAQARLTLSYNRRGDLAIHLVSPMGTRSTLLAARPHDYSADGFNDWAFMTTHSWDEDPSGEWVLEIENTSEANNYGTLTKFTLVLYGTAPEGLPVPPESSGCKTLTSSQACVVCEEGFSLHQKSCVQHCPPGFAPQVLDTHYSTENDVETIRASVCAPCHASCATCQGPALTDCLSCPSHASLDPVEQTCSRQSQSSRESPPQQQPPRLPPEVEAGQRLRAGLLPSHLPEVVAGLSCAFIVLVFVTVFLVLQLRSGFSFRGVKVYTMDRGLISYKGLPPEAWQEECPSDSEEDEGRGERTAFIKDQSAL
# Summary of the method: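 Fluorogenic cleavage of BOC-RVRR-AMC (2 microM final, Km ~15 µM) was monitored (ex 340, em 450 nm) at 37C after 15 min RT preincubation of 5 nM furin with compounds in HEPES pH 7.0 buffer with CaCl2 and Triton X-100. Percent inhibition was fitted to a 4-parameter Hill curve.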
# [1] = Confirmatory screen GU Rhodamine qHTS for Zika virus inhibitors qHTS (AID 1347157); note: nearly all actives have a fitted effect of over 70% in size
# Summary of the method: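 A qHTS format was used, with compound concentrations ranging up to 114 microM. Each compound was preincubated with 25 nM NS2B-NS3 protease, and the substrate was then added at 1.5 microM. Curves were fitted with a 4-parameter Hill model.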
# [2] = target: Cytochrome P450 2D6 (Homo sapiens) (UniProt P10635); test: Cytochrome P450 family 2 subfamily D member 6 (CYP2D6) small molecule antagonists: luciferase biochemical (cell-free) qHTS assay (AID 1645840; active = well fitted curve in the direction sought with a large enough effect in the repeat runs; an effect the other way counts as inactive or inconclusive; note: potency is the fitted concentration of half-maximal effect; nearly all actives have a fitted effect of over 55% in size)
# Chain of Cytochrome P450 2D6 (Homo sapiens) (P10635 whole entry, looked up): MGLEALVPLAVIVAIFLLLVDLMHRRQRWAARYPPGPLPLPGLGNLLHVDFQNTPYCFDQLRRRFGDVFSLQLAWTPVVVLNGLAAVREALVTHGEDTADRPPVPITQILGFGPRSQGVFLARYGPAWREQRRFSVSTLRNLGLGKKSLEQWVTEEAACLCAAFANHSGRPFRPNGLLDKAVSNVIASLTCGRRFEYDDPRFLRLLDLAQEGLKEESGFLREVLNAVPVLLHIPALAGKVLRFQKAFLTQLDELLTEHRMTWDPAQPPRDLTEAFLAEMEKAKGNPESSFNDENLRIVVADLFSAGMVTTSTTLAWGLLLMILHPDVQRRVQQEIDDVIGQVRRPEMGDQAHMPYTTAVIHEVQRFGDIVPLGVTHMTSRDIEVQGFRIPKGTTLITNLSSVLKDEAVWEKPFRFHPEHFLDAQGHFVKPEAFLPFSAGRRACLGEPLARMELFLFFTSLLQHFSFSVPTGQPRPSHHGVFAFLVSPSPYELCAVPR
# Summary of the method: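 P450-Glo luminescent screen: recombinant CYP2D6 enzyme–proluciferin substrate mix preincubated with compound 10 min at room temperature, then NADPH regeneration added for 1 h at room temperature. Detection reagent added for 20 min; luciferin light read as relative luminescence units.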
# [3] = target: Cytochrome P450 2C9 (Homo sapiens) (UniProt P11712); test: Cytochrome P450 family 2 subfamily C member 9 (CYP2C9) small molecule antagonists: luciferase biochemical (cell-free) qHTS assay (AID 1645842; active = well fitted curve in the direction sought with a large enough effect in the repeat runs; an effect the other way counts as inactive or inconclusive; note: nearly all actives have a fitted effect of over 55% in size; note: potency is the fitted concentration of half-maximal effect)
# Chain of Cytochrome P450 2C9 (Homo sapiens) (P11712 whole entry, looked up): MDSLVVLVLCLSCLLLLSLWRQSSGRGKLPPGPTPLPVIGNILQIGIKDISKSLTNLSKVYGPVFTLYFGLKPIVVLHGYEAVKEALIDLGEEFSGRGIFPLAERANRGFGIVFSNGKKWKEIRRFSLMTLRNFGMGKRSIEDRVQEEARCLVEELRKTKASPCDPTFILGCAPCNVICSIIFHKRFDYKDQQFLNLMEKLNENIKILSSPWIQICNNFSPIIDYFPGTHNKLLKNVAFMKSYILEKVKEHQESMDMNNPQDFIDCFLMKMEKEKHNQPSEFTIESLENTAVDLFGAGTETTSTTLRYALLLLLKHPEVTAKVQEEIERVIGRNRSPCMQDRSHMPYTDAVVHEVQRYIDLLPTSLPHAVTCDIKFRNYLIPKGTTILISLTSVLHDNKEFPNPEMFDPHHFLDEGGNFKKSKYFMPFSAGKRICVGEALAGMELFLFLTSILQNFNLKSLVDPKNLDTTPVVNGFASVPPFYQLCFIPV
# Summary of the method: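 Luminescence, after 20 min with luciferin detection reagent, reflected CYP2C9 turnover during a 1 h NADPH-driven reaction at 37C. Enzyme-substrate mix contained 0.4% bovine serum albumin and was preincubated with compound 10 min at room temperature.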
# [4] = ZIKV-mCherry secondary qHTS for Zika virus inhibitors (AID 1347158); note: top concentration of the series differs between compounds
# Summary of the method: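 After overnight seeding at 37 °C, Vero cells receive compound and then ZIKV-mCherry (MOI 1). Following 48-72 h infection, cells are fixed, counterstained with Hoechst, and imaged; percent infected cells is derived from an mCherry intensity cut-off of 450 RFU.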
# [5] = test system: Zika virus NS2B-NS3 protease (linked); test: 384 well plate NINDS AMC confirmatory qHTS for Zika virus inhibitors (AID 1347163); note: nearly all actives have a fitted effect of over 50% in size; note: potency is the fitted concentration of half-maximal effect;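 for activity change, negative = inhibition: linked protease at 5 30 or 60 nM final depending on run; fluorescence of AMC released from Ac-VKTGKR-AMC peptide cleaved by the protease; top concentration of the series differs between compounds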
# Summary of the method: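 Linked protease 5/30/60 nM final; cpds up to 1 mM final, ~15 min preinc. Substrate Ac-VKTGKR-AMC 30 microM final. RT, dark, 25 min; FI ex 355/em 460; normalized to no-enzyme/no-inhibitor ctrls.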
# [6] = test system: Zika virus NS2B-NS3 protease (linked construct); test: 384 well plate NINDS Rhodamine confirmatory qHTS for Zika virus inhibitors (AID 1347164);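 note: fluorescence from protease cleavage of Ac-LKRR-rhodamine 110 substrate; nearly all actives have a fitted effect of over 65% in size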; note: potency is the fitted concentration of half-maximal effect; for activity change, negative = inhibition: top concentration of the series differs between compounds
# Summary of the method: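 Fluorescence at 485/538 nm was measured 25 minutes after adding 10 microM Ac-LKRR-Rd substrate, in the dark at room temperature. The protease (5, 30 or 60 nM final) had been preincubated ~15 minutes with compound; aprotinin as control.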
# [7] = Tertiary RLuc qRT-PCR qHTS assay for Zika virus inhibitors (AID 1347169); note: top concentration of the series differs between compounds; nearly all actives have a fitted effect of over 55% in size
# Summary of the method: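 Orthogonal cell-based readout: luminescence measured 1-1.5 hrs after adding live-cell Renilla substrate to Vero cells that had been infected with ZIKV-RLuc (MOI 1-2) post-compound, incubated 48-72 hrs at 37 degrees C.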
# [8] = Confirmatory screen NINDS Rhodamine qHTS for Zika virus inhibitors (AID 1347161); note: potency is the fitted concentration of half-maximal effect; nearly all actives have a fitted effect of over 60% in size
# Summary of the method: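 Percent inhibition, normalized to uninhibited and enzyme-free controls, is fitted to a 4-parameter Hill equation. Fluorescence change comes from a 15-min cleavage of 1.5 microM bis-peptide Rhodamine110 substrate by 25 nM linked NS2B-NS3 at room temperature.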
# [9] = target: Cytochrome P450 3A4 (Homo sapiens) (UniProt P08684); test: qHTS Assay for Inhibitors and Substrates of Cytochrome P450 3A4 (AID 884); note: nearly all actives have a fitted effect of over 50% in size
# Chain of Cytochrome P450 3A4 (Homo sapiens) (P08684 whole entry, looked up): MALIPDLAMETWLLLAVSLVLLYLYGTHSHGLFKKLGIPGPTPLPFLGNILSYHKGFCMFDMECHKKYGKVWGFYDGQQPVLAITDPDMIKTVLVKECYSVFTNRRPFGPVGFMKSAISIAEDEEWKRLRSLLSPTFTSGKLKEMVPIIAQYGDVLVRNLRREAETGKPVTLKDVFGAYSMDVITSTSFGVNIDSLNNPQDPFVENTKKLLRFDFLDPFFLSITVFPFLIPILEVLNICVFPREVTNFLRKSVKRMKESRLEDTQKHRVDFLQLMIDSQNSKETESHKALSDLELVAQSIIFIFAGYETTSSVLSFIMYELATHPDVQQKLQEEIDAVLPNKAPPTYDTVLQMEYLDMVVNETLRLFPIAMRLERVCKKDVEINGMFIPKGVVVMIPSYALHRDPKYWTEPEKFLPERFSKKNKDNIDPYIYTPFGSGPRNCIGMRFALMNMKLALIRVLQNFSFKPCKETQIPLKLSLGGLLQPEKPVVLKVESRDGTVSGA
# Summary of the method: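 20 nM human CYP3A4 with 25 uM Luciferin-PPXE (at KM) in 200 mM KPO4, preincubated 10 min with compound; NADPH regeneration started a 60 min RT reaction. Luciferin detected by luminescence, normalized to 57 uM ketoconazole as full inhibition.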
# [10] = Confirmation and Secondary Assay for Modulators of Hemoglobin Beta Chain Splicing at IVS2 654 locus (AID 910);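 note: HeLa cells stably carrying EGFP split by mutant beta-globin IVS2-654 intron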
# Summary of the method: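 Readout: per-well total peak green fluorescence (488 nm ex, 500–520 nm em) from objects 5–250 µm, reflecting correct splicing of an EGFP-654 reporter. Compounds were applied for 2 days at 37 °C to overnight-plated HeLa EGFP-654 cells; controls were DMSO and 500 nM IVS2-654 PNA.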
# [11] = Confirmation and Secondary Assay for Modulators of Hemoglobin Beta Chain Splicing at IVS2 705 locus (AID 930);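 note: HeLa cells stably expressing the EGFP-705 splicing reporter; GFP fluorescence per well restored by corrected splicing of the IVS2-705 intron in EGFP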
# Summary of the method: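 Read-out: total peak GFP fluorescence per well (488 nm excitation, 500-520 nm emission) by laser-scanning cytometry. Cells: HeLa EGFP-705 splicing reporter, 2 days compound exposure in Optimem/2% FCS.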
# [12] = qHTS Assay for Lipid Storage Modulators (AID 1519; calls by dose curve); conditions: Drosophila S3 cells, BODIPY lipid droplet/cell ratio, laser cytometry, cells loaded with oleic acid
# Summary of the method: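 Cells seeded at 5,000 per well were treated with compounds over a concentration series and loaded with oleic acid (400 uM, as added). Lipid droplet fluorescence (488 nm excitation, 500-530 nm channel) was read by laser-scanning cytometry and normalized to 20 uM Triacsin C.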
# [13] = target: Ubiquitin carboxyl-terminal hydrolase 1 (Homo sapiens) (UniProt O94782); test: Inhibitors of USP1/UAF1: Pilot qHTS (AID 504865);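 note: rhodamine fluorescence freed from ubiquitin-rhodamine substrate followed over time; top concentration of the series differs between compounds; nearly all actives have a fitted effect of over 35% in size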
# Chain of Ubiquitin carboxyl-terminal hydrolase 1 (Homo sapiens) (O94782 whole entry, looked up): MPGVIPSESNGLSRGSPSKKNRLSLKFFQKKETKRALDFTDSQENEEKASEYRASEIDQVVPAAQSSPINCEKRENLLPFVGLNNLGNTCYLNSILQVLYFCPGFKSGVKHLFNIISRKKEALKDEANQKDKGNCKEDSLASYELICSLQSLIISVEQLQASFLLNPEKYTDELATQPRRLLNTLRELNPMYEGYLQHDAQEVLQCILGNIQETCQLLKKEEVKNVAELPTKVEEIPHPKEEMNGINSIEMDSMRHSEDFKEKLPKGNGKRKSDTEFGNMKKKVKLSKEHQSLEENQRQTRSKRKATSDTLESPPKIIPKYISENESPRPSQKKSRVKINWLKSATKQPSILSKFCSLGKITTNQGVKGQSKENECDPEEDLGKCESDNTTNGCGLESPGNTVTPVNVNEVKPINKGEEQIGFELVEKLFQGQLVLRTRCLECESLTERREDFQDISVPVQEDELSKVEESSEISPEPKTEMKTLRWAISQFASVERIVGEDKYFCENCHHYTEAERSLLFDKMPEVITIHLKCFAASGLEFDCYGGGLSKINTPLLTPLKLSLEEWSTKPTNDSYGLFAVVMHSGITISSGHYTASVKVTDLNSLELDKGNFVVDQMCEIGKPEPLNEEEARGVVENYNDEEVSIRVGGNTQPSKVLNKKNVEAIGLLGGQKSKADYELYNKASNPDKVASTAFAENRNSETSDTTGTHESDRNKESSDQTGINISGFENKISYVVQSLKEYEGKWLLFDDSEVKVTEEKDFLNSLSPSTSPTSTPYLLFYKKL
# Summary of the method: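 Deubiquitinase activity followed as kinetic rhodamine fluorescence release from 150 nM Ub-Rho. 1 nM USP1/UAF1 with compound, after 15 min room-temperature preincubation, in HEPES pH 7.8 buffer containing TCEP, EDTA, BSA and Tween-20.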
smiles,measurement,setting,value
COc1ccc(Nc2nnc(-c3ccc(C)c(S(=O)(=O)NCc4nc5ccccc5[nH]4)c3)c3ccccc23)cc1,Potency,Furin (Homo sapiens),inactive
same,Potency,[1],inactive
same,Potency,[2],4.25 µM (active)
same,Potency,[3],7.56 µM (active)
Fc1cc(C2=Nn3c(COc4ccc(Cl)cc4Cl)nnc3S/C2=C\c2ccc(-c3ccc(Cl)cc3)o2)c(Cl)cc1Cl,Potency,Furin (Homo sapiens),inactive
same,Potency,[4],inactive
same,Potency,[5],158 µM (active)
same,Potency,[6],inactive
same,Potency,[7],inactive
Cc1nn2c(=O)cc(COC(=O)c3ccc(NC(=O)c4ccc(C(C)(C)C)cc4)cc3)nc2s1,Potency,Furin (Homo sapiens),52.7 µM (active)
same,Potency,[8],39.8 µM (active)
CCCCc1nn2c(=O)cc(COC(=O)c3ccc(NC(=O)c4cccc(OC)c4)cc3)nc2s1,Potency,Furin (Homo sapiens),41.8 µM (active)
same,Potency,[1],inactive
same,Potency,[7],inactive
O=C(O)Cc1cc(I)c(Oc2cc(I)c(O)c(I)c2)c(I)c1,Potency,[9],inactive
same,outcome,[10],inactive
same,outcome,[11],inactive
same,"activity change, negative = inhibition",[12]; at 57.5 µM (top of the series),3.04% (inactive)
same,max response,[12]; measured here: cell count channel max response,12.2%
same,max response,[12]; measured here: lipid channel max response,14.7%
same,Potency,[13],inactive
same,Potency,Furin (Homo sapiens),inactive
same,Potency,[1],inactive
same,Potency,[7],inactive
Cc1ccc(-c2nnc(Nc3ccccc3)c3ccccc23)cc1S(=O)(=O)NCc1nc2ccccc2[nH]1,Potency,Furin (Homo sapiens),41.8 µM (active)
same,Potency,[4],inactive
same,Potency,[5],inactive
same,Potency,[3],inactive
Cc1cc(S(=O)(=O)Nc2ccc(C(=O)O)cc2)c(C)c(S(=O)(=O)c2ccc(Cl)cc2)c1,Potency,Furin (Homo sapiens),inactive
same,Potency,[4],inactive
same,Potency,[8],44.7 µM (active)
same,Potency,[6],141 µM (active)
same,Potency,[7],inactive
O=C(Nc1cccc(C(=O)OCc2cc(=O)n3nc(C4CC4)sc3n2)c1)c1ccc(F)cc1,Potency,Furin (Homo sapiens),inactive
same,Potency,[4],inactive
same,Potency,[8],31.6 µM (active)
same,Potency,[5],89.1 µM (active)
same,Potency,[7],inactive
COc1ccccc1C(=O)Nc1ccc(C(=O)OCc2cc(=O)n3c4c(sc3n2)CCCC4)cc1,Potency,Furin (Homo sapiens),7.44 µM (active)
same,Potency,[4],inactive
same,Potency,[7],inactive
O=C(CSc1nnc(-c2cccc([S+](=O)([O-])NC3CCCC3)c2)n1-c1ccccc1)Nc1ccc(C(=O)O)cc1,Potency,Furin (Homo sapiens),inactive
same,Potency,[1],inactive
same,Potency,[7],inactive
O=c1oc2ccc3ccccc3c2cc1-c1nnc(Nc2cccc(C(F)(F)F)c2)s1,Potency,Furin (Homo sapiens),inactive
same,Potency,[1],inactive
same,Potency,[7],inactive
COc1ccc(C(=O)Nc2cccc(C(=O)OCc3cc(=O)n4c5c(sc4n3)CCCC5)c2)cc1,Potency,Furin (Homo sapiens),66.3 µM (active)
same,Potency,[1],inactive
same,Potency,[7],inactive
Cc1oc2c(cc(NS(=O)(=O)c3ccc(C(C)C)cc3)c3ccccc32)c1C(=O)OCc1ccccc1,Potency,Furin (Homo sapiens),inactive
same,Potency,[4],inactive
same,Potency,[5],inactive
COc1ccc(S(=O)(=O)c2c(O)c(C)cc(NS(=O)(=O)c3ccc(Cl)cc3)c2C(C)C)cc1,Potency,Furin (Homo sapiens),inactive
same,Potency,[1],inactive
same,Potency,[7],inactive
Cc1ccc(-c2nnc(Nc3ccc(Br)cc3)c3ccccc23)cc1S(=O)(=O)NCc1nc2ccccc2[nH]1,Potency,Furin (Homo sapiens),52.7 µM (active)
same,Potency,[4],inactive
same,Potency,[5],inactive
same,Potency,[6],inactive
same,Potency,[2],3.38 µM (active)
same,Potency,[3],0.849 µM (active)
